BoNT-F LC inh = blocks Botulinum neurotoxin F light chain protease; Multiplex microsphere protease cleavage assay, flow cytometry; inhibition, % at 10 µM; actives 0.22% (n = 360,000); in the data active = inhibition above about 35%, passing the limit was not always enough; inconclusive = no clear call, values can overlap the other calls; also: plate controls were buffer without enzyme for full effect and enzyme alone for no effect
Anthrax LF prot = blocks Bacillus anthracis lethal factor protease; actives 0.12% (n = 360,000); multiplex microsphere protease cleavage assay, LF; inhibition, % at 10 µM; P15917; also: plate controls were buffer without enzyme for full effect and enzyme alone for no effect
Target sequence (P15917 whole entry, looked up): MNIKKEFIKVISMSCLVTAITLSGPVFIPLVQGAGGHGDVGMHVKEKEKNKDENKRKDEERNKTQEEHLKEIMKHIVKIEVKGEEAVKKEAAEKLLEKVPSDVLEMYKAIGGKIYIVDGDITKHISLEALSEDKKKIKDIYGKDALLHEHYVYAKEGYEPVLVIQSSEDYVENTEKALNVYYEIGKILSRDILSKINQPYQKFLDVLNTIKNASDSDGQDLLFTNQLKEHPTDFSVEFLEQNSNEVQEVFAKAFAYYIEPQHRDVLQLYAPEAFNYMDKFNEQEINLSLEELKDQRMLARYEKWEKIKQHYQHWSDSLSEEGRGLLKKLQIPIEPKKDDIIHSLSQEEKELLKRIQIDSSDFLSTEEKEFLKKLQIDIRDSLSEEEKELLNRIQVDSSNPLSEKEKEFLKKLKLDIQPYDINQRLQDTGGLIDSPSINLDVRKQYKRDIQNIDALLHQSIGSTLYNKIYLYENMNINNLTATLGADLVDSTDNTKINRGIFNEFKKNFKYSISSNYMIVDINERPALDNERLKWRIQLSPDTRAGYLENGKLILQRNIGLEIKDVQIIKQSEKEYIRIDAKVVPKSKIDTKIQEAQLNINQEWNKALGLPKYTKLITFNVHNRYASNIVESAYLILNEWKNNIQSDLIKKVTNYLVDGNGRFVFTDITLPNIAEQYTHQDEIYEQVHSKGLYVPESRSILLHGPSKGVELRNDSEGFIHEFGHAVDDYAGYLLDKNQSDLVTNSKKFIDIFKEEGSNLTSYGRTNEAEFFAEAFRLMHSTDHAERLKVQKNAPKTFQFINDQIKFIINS
BoNT-A LC inh2 = BoNT A light chain protease inhibition | multiplex microsphere protease substrate cleavage, flow cytometry | inhibition, % at 10 µM | actives 0.17% (n = 360,000) | AID 588499; also: plate controls were buffer without enzyme for full effect and enzyme alone for no effect
Autofluor counter = flagged as autofluorescent in microsphere protease counterscreen; compound autofluorescence counterscreen, microsphere flow cytometry; hits give high values; fluorescence intensity (concentration not given with the values); actives 3.1% (n = 360,000); in the data active = fluorescence intensity above about 16000; inconclusive = no clear call, values can overlap the other calls
* hit, by the source's call; ? = inconclusive. A selection: hits, their analogues and other compounds. The true share with any hit is near 3.5%. Rule as the data show it, unless noted: active = inhibition above about 30%; inconclusive = no clear call, values can overlap the other calls; inactive = below that.

SMILES | BoNT-F LC inh | Anthrax LF prot | BoNT-A LC inh2 | Autofluor counter
N#Cc1c(NC(=O)c2ccccc2Cl)n(Cc2ccccc2)c2nc3ccccc3nc12 | 1 | 9 | 31* | 2894
Cc1ccc(N(CN2CCCC2=O)C(=O)c2ccc(C)c(C)c2)cc1 | 3 | -1 | ? | 21259*
COc1ccc(NC(=O)c2cc3n(n2)C(C(F)(F)F)CC(c2ccc4c(c2)OCO4)N3)cc1OC (centres undefined) | 24 | -18 | 20 | 15027
COc1cc2nc(CC(C)C)n(NC(=O)c3ccccc3)c(=O)c2cc1OC | 3 | 1 | ? | 22766*
Cc1nc(NC(=O)COC(=O)C2CC2C)c(Cl)cc1Cl (centres undefined) | -7 | 1 | 0 | 3657
CCCCN(CC)Cc1ccc(CNC(=O)Nc2ccc(Cl)cc2)o1 | -7 | 2 | -1 | 5350
Cc1c(C(=O)NC(C)C)sc2ncn(CC(=O)N3CCC(C)CC3)c(=O)c12 | 2 | -8 | 2 | 19793*
CCN(CC)C(=O)[C@H]1CC(CC(=O)NCc2ccc(OC)c(OC)c2)C(=O)N2CCc3c([nH]c4ccc(OC)cc34)[C@]12C (some centres undefined) | 0 | 4 | 0 | 3668
O=C(/C=C/Nc1ccc([N+](=O)[O-])cc1Br)c1cccc2ccccc12 | -4 | 18 | 38* | 2150
CCc1ccc(-c2cn(-c3nc(C)cc(C)n3)c(=N)o2)cc1 | -3 | -2 | -1 | 23477*
COc1ccc(-c2nnnn2C(C)C)cc1S(=O)(=O)Nc1ccccc1 | 9 | 1 | 0 | 4454
CN1CCN(Cc2c(C#N)c3ccccc3n2C)CC1 | 0 | -1 | ? | 19926*
O=C1CCCC(O)=C1N=Nc1c(Cl)cc(C(F)(F)F)cc1Cl | ? | 83* | 4 | 2889
Cc1cc(C)n2nc(SCC(=O)Nc3ccccc3C)nc2n1 | 1 | -2 | 1 | 5105
c1ccc(CN2CCc3[nH]c4ccccc4c3C2)cc1 | -28 | -9 | 0 | 4543
Cc1ccc(C)c(-n2c(-c3ccc4c(c3)OCO4)n[nH]c2=S)c1 | 1 | -1 | ? | 23573*
O=c1[nH][nH]c2c1[C@@H](c1ccc(F)cc1)O[C@H](CCOCc1ccccc1)C2 | 3 | 1 | 1 | 5564
C=C(C)CSc1nc2c(cc1C#N)CCC2 | 3 | 4 | 0 | 4166
CCOC(=O)c1[nH]c(C)c(C(=O)Nc2ccc(Cl)cc2)c1C | -2 | -1 | 0 | 5548
CC1CCCC(C)N1CCNC(=O)Nc1ccc(Cl)cc1 (centres undefined) | 3 | -7 | 3 | 22625*
COc1ccc(-c2nc(CSCC(=O)NC3CCN(Cc4ccccc4)CC3)c(C)o2)cc1OC | -5 | -2 | -2 | 6554
COC(=O)c1sccc1NC(=O)c1cc(-c2ccc(C)cc2)nc2ccccc12 | -8 | 0 | 0 | 2623
CC(NC(=O)C(C)(C)C)C(c1cccs1)N1CCOCC1 (centres undefined) | -6 | -6 | 0 | 5040
N#Cc1ccc(CSc2ccc(S(=O)(=O)N3CCCCCC3)cn2)cc1 | -5 | 0 | 2 | 5327
CCc1nnc(NC(=O)c2ccc(COc3ccccc3)o2)s1 | -3 | -4 | -3 | 17254*
SMILES | BoNT-F LC inh | Anthrax LF prot | BoNT-A LC inh2 | Autofluor counter
CCN(CC)S(=O)(=O)c1cccc(N=Nc2c(O)c3ccccc3oc2=O)c1 | 7 | -2 | 0 | 3770
COc1ccc(CN2CCOCC2)cc1OC | -5 | -4 | -1 | 3218
COc1ccc(NC(=O)CSc2nnc(-c3ccccc3C)n2N)cc1OC | -1 | -1 | ? | 22260*
CCOC(=O)c1sc(NC(=O)CSc2nnc(C)s2)c(C(=O)OCC)c1C | 2 | 0 | 1 | 22787*
CC1=CC(C)(C)N(C(=O)CSc2nnc(N)s2)c2cc(C)c(C)cc21 | -3 | -1 | 0 | 23062*
S=c1[nH]c2cc(Cl)c3cccnc3c2o1 | -15 | -6 | -5 | 3653
COc1ccc(NC(=O)Cn2nc(C(F)(F)F)c3c2CCCC3)c(OC)c1 | -4 | 0 | ? | 21156*
CCNC(=O)C1(C)CCCN1Cc1c(F)cccc1F (centres undefined) | 0 | -6 | -1 | 3119
CCN1CCN(C(=O)c2cc(-c3cccnc3)nc3ccc(Br)cc23)CC1 | -1 | 2 | ? | 20068*
CN(C)c1nc2ccc(OCCN3CCCCC3)cc2s1 | -1 | 0 | -1 | 23663*
CC(C)(C)c1ccc(C(=O)Nc2ccc(CN3CCS(=O)(=O)CC3)cc2)cc1 | ? | -10 | -5 | ?
CCCOc1ccc(-c2nn(-c3ccccc3)cc2/C=C2\SC(=S)N(C3CCS(=O)(=O)C3)C2=O)cc1 (centres undefined) | 40* | 47* | 49* | 5968
CCN(CC(=O)NC(=O)NCc1ccccc1)Cc1ccccc1 | 1 | -2 | 1 | 6023
COC(=O)c1ccc(C(=O)OC)c(NS(C)(=O)=O)c1 | 0 | -2 | 1 | 23033*

From PubChem
